Outcome data for 40 compounds are collected here from PubChem BioAssay (Tox21).

Records with an inconclusive call do not appear. Activity calls are given as the source filed them. The call rests on the fitted dose curve; in most records, active means well fitted activation curve with a large enough effect in the repeat runs; inconclusive means weak or mixed curves; inactive means flat fitted curve, though single readings scatter.

The assay is described as follows: Caspase-3/7 induction in HepG2 cells by small molecules, qHTS assay (AID 1346978). Further: nearly all actives have a fitted effect of over 15% in size. The conditions noted are these: HepG2 caspase-3/7 activation, Caspase-Glo luminescence, 17 h; series mostly up to 92.4 µM. The text has this: National Center for Advancing Translational Sciences [NCATS] NIH Chemical Genomics Center [NCGC] U.S. Environmental Protection Agency [EPA] National Institutes of Environmental Health Sciences [NIEHS] National Toxicology Program [NTP] Assay overview: Apoptosis is a process of programmed cell death and plays a central role in the development of multicellular organisms. It is a highly regulated process and induces cell death by activating caspases, which are the members of cysteine aspartic acid-specific protease (caspase) family. Caspases involved in apoptosis are classified by their mechanism of action as initiator caspases (caspase-2, -8, -9 and -10) and executioner caspases (caspase-3, -6, and -7). Inhibition of apoptosis results in number of cancers, autoimmune diseases, inflammatory diseases and viral infection. To identify small molecule compounds that induce apoptosis, a homogeneous, luminescent Caspase-Glo 3/7 assay was used. Wild type HepG2 cells were used to screen Tox21 libraries for identifying caspase-3/7 activity inducers.
Assay Protocol Summary: HepG2 cells were dispensed at 2,000 per well in 5uL of culture medium into white solid bottom 1536-well plates (Corning Life Sciences, Corning, NY) using a Multidrop Combi (Thermo Scientific, Waltham, MA) dispenser. The assay plates were incubated at 37 C and 5% CO2 for 5hr, and then 23nL of compounds dissolved in DMSO and positive control were transferred using a Pintool station (Wako, San Diego, CA). The assay plates were incubated at 37C and 5% CO2 for 17hr. For caspase-3/7 activity read, 4uL of Caspase-Glo 3/7 reagent (Promega Corporation, Madison, WI) was added to each well of the assay plates using Flying Reagent Dispenser (FRD, Aurora Discovery, San Diego, CA) and incubated the assay plates at room temperature for 30min. The luminescence signal was quantified using a ViewLux plate reader (Perkin Elmer, Shelton, CT).
Background: Quantitative high-throughput screening tests each substance at several concentrations.
`O=[N+]([O-])c1ccc(Oc2ccc(Cl)cc2Cl)cc1`: the compound was called inactive. As to `CC(C)(C)C(O)(CCc1ccc(Cl)cc1)Cn1cncn1` (stereo not given), the compound was called inactive.

With `CCC12COCN1COC2`, the compound was classed as inactive.

Regarding `Nc1ccc(Cc2ccc(N)cc2)cc1`, the call was inactive. For `OCCN(CCO)CCO`, the outcome was inactive. The same measure for `CC(C#N)CCC#N` (stereo not given): “inactive”; for `CCCCCCCCCl`: “inactive”; for `CCCC1COC(Cn2cncn2)(c2ccc(Cl)cc2Cl)O1` (stereo not given): “inactive”.

As to `O=[N+]([O-])c1ccccc1`, the compound was classed as inactive.

Regarding `CC1OC(C)OC(C)O1` (stereo not given), the compound was called inactive.

`Clc1ccc(Cl)cc1`: the compound was classed as inactive. Consider `Cc1ccc([N+](=O)[O-])cc1C`, for which the call was inactive. The same measure for `CC(C)C1(C)N=C(c2nc3ccccc3cc2C(=O)O)NC1=O` (stereo not given): “inactive”.

Turning to `CCNc1nc(NC(C)C)nc(SC)n1`, the call was inactive. With `CC(C)C#N` the entry was “inactive”; with `O=c1ccc(=O)[nH][nH]1`, “inactive”; with `C1CC2OC2CC1C1CO1` (stereo not given), “inactive”.

As for `C=CC(N)=O`, the compound was classed as inactive. `CC(=O)C=C(C)C`: the call was inactive. Regarding `CCCCN(CCCC)SN(C)C(=O)Oc1cccc2c1OC(C)(C)C2`, the compound was called inactive. With `CC(C)(C)OOC(=O)c1ccccc1`, the compound was called inactive. With `Oc1ccccc1Cl` the entry was “inactive”. In the case of `CC(C)OC(=O)Nc1cccc(Cl)c1`, the compound was classed as inactive. Regarding `O=S(=O)(c1ccc(Cl)cc1)c1cc(Cl)c(Cl)cc1Cl`, the result was inactive. `CC(C)(Cl)Cl`: the compound was called inactive.

As for `C#CC(C)(C)NC(=O)c1cc(Cl)cc(Cl)c1`, the compound was called inactive.

For `CCCN(CCC)N=O`, the compound was classed as inactive. The same measure for `O=C1CCCN1`: “inactive”; for `CC(C)NC(=O)N1CC(=O)N(c2cc(Cl)cc(Cl)c2)C1=O`: “inactive”; for `O=[N+]([O-])c1ccc([As](=O)(O)O)cc1`: “inactive”. The same measure for `OC(O)C(Cl)(Cl)Cl`: “inactive”; for `CCCCCOC(=O)c1ccccc1C(=O)OCCCCC`: “inactive”; for `Nc1ccccc1C(=O)O`: “inactive”. With `NCC(O)c1ccc(O)cc1` (stereo not given), the compound was classed as inactive.

For `c1ccc(-c2ccccc2)cc1`, the result was inactive. With `[N-]=[N+]=[N-]` the entry was “inactive”.

With `c1ccc2c(c1)Oc1ccccc1O2`, the call was inactive. The same measure for `COCCl`: “inactive”; for `Cc1cc(Cl)ccc1O`: “inactive”; for `CC(NC(C)(C)C)C(=O)c1cccc(Cl)c1` (stereo not given): “inactive”.
